In PubChem BioAssay (Tox21):
Values joined by “and” are separate entries in the source; they are usually repeats but may differ in a detail not shown here. Equal entries are not always repeated. Results filed as inconclusive are left out. Entries that show only a call come without a potency. A number with no mark means an inactive call. Active and inactive are the calls of the source. Calls come from the whole dose curve; as a rule, active = well fitted cell-killing curve with a large enough effect in the repeat runs; inconclusive = weak or mixed curves, or effect the other way; inactive = flat fitted curve, though single readings scatter.

Legend:
[1] = cAMP Responsive Elements (CRE) small molecule antagonists, cell-based qHTS assay: qHTS cell viability counter screen (AID 2060913); note: nearly all actives have a fitted effect of over 40% in size
Summary of the method: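 Steps: cells plated and held 18 hrs at 37 C/5% CO2; compounds and NKH477 (0.25 uM final) added; 3 hrs incubation; reporter substrate read; CellTiter-Glo added to measure cytotoxicity by luminescence.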

[2] = cAMP Responsive Elements (CRE) small molecule agonists, cell-based qHTS assay: qHTS cell viability counter screen (AID 2060914);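 note: viability read after 3 h of compound exposure; nearly all actives have a fitted effect of over 50% in size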
Summary of the method: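 CRE-bla HEK293T cells in 10% dialyzed FBS medium were exposed to compounds for 3 h at 37C after 18 h plating. CellTiter-Glo was then added in the same wells, and luminescence was read after 30 min at room temperature.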
Potency is the fitted concentration of half-maximal effect.

Structure (SMILES)	Potency [1]	Potency [2]	viability change, negative = cytotoxic [1]	activity change, negative = cytotoxicity [2]
O=[N+]([O-])/N=C1\NCCN1Cc1ccc(Cl)nc1	inactive	inactive	–	–
O=C(O)C(F)(F)C(F)(F)C(F)(F)C(F)(F)C(F)(F)C(F)(F)C(F)(F)C(F)(F)C(F)(F)F	inactive	inactive	–	–
C=CC(=O)OCC(C)O (stereo not drawn)	inactive	inactive	–	–
Cc1ccc(-c2nc3ccc(C)cn3c2CC(=O)N(C)C)cc1	inactive	inactive	–	–
CS(=O)(=O)NC(=O)c1cc(Oc2ccc(C(F)(F)F)cc2Cl)ccc1[N+](=O)[O-]	inactive	inactive	–	–
CCN(CC)CCO	inactive	inactive	–	–
CN1CSC(=S)N(C)C1	inactive	inactive	–	–
CCCN(CCC)N=O	inactive	inactive	–	–
OCC1CO1 (stereo not drawn)	inactive	inactive	–	–
CCOC(=O)CCl	inactive	inactive	–	–
ClC(Cl)c1ccccc1	inactive	inactive	–	–
CC[N+]1(CC)CCC(OC(=O)C(O)(c2ccccc2)c2ccccc2)C1 (stereo not drawn)	inactive	inactive	–	–
CNC(=O)Oc1cc(C)c(SC)c(C)c1	inactive	inactive	–	–
CC(C)(OOC(C)(C)c1ccccc1)c1ccccc1	inactive	inactive	–	–
N#CCBr	inactive	inactive	–	–
Clc1ccc2ccccc2c1	inactive	inactive	–	–
COc1nc(NC(C)C)nc(NC(C)C)n1	inactive	inactive	–	–
C[C@]12CC[C@H]3[C@@H](CCC4=CC(=O)CC[C@@H]43)[C@@H]1CC[C@@H]2OC(=O)CCc1ccco1	inactive	inactive	–	–
Oc1ccc(Cl)cc1Cc1ccccc1	inactive	inactive	–	–
CCC12COCN1COC2	inactive	inactive	–	–
O=C(CCl)Nc1ccccc1	inactive	inactive	–	–
NNCc1ccccc1	inactive	inactive	–	–
CN(C)[C@@H]1C(=O)C(C(N)=O)=C(O)[C@@]2(O)C(=O)C3=C(O)c4c(O)cccc4[C@@](C)(O)[C@H]3[C@H](O)[C@@H]12	inactive	inactive	–	–
Cc1ccccc1N	inactive	inactive	–	–
O=C(CBr)c1ccc(O)cc1	inactive	inactive	–	–

Structure (SMILES)	Potency [1]	Potency [2]	viability change, negative = cytotoxic [1]	activity change, negative = cytotoxicity [2]
O=c1[nH]c(=O)[nH]c(=O)[nH]1	inactive	inactive	–	–
CCCSC(=O)N(CCC)CCC	inactive	inactive	–	–
COP(=O)(OC)Oc1ccc([N+](=O)[O-])cc1	inactive	inactive	–	–
CCCOC(=O)c1ccccc1C(=O)OCCC	inactive	inactive	–	–
ClCc1ccccc1Cl	inactive	inactive	–	–
CCC(C)n1c(=O)[nH]c(C)c(Br)c1=O (stereo not drawn)	inactive	inactive	–	–
CCOC(=O)C(c1c(O)c2ccccc2oc1=O)c1c(O)c2ccccc2oc1=O	inactive	inactive	–	–
Cc1ccc2c(C)cccc2c1	inactive	inactive	–	–
Brc1c(Br)c(Br)c(Br)c(Br)c1Br	–	–	0.231% [at 8.39 µM]	7.31% [at 8.39 µM]
CCSC(=O)N1CCCCCC1	inactive	inactive	–	–
CCCCC(=O)Cl	inactive	inactive	–	–
O=C(NCc1cccnc1)Nc1ccc([N+](=O)[O-])cc1	inactive	inactive	–	–
CC(C)CCCCCCOC(=O)c1ccccc1C(=O)OCCCCCCC(C)C	inactive	inactive	–	–
COC1CC(=C(c2cccs2)c2cccs2)C[N+](C)(C)C1 (stereo not drawn)	inactive	inactive	–	–
CN(C)C(=S)SSC(=S)N(C)C	12 µM (active) and 9.69 µM (active) and 7.5 µM (active)	12 µM (active) and 27.3 µM (active) and 16.8 µM (active)	–	–
O=P(OCCCl)(OCCCl)OCCCl	inactive	inactive	–	–
C[C@]12CC[C@H]3[C@@H](CCC4=CC(=O)CC[C@@H]43)[C@@H]1CC[C@@H]2OC(=O)CCC1CCCCC1	inactive	inactive	–	–
CC(C)(C)C(=O)C(Oc1ccc(Cl)cc1)n1cncn1 (stereo not drawn)	inactive	inactive	–	–
Oc1cccc(-c2ccccc2)c1	inactive	inactive	–	–
O=C=NC1CCCCC1	inactive	inactive	–	–
CCCCCCCCn1sccc1=O	54.6 µM (active) and 64.1 µM (active)	43.4 µM (active)	–	–
CC(C)NCC(O)c1ccccc1Cl (stereo not drawn)	inactive	inactive	–	–
OC(Cc1ccccc1Cl)(Cn1[nH]cnc1=S)C1(Cl)CC1 (stereo not drawn)	inactive	inactive	–	–
C[As+](C)(C)CC(=O)[O-]	inactive	inactive	–	–
COP(=O)(O)OC	inactive	inactive	–	–

Structure (SMILES)	Potency [1]	Potency [2]	viability change, negative = cytotoxic [1]	activity change, negative = cytotoxicity [2]
CC(=O)[C@H]1CC[C@H]2[C@@H]3CC[C@H]4C[C@](C)(O)CC[C@]4(C)[C@H]3CC[C@]12C	inactive	inactive	–	–
O.O.O.O=C([O-])[C@H]([O-])[C@@H]([O-])C(=O)[O-].O=C([O-])[C@H]([O-])[C@@H]([O-])C(=O)[O-].[K+].[K+].[Sb+3].[Sb+3]	inactive	inactive	–	–
OCC(O)CCl (stereo not drawn)	inactive	inactive	–	–
CN(C)C(=O)C(c1ccccc1)c1ccccc1	inactive	inactive	–	–
ClCCN1CCCC1	inactive	inactive	–	–
NCCc1cc(O)c(O)cc1O	inactive	inactive	–	–
Cc1ccc(N)cc1C	inactive	inactive	–	–
CC(O)C#N (stereo not drawn)	inactive	inactive	–	–
OP(O)c1ccccc1	inactive	inactive	–	–
O=C(NC(=O)c1c(F)cccc1F)Nc1cc(Cl)c(OC(F)(F)C(F)F)c(Cl)c1	inactive	inactive	–	–
CC1(C)C(=O)NC(=O)NC1=O	inactive	inactive	–	–
O=C(O)COc1ccc(Cl)cc1Cl	inactive	inactive	–	–
CCOC(=O)NC(C)(C)Cc1ccc(Cl)cc1	inactive	inactive	–	–
C[CH2][Hg][N]1C(=O)C2C(C1=O)C1(Cl)C(Cl)=C(Cl)C2(Cl)C1(Cl)Cl (stereo not drawn)	–	–	-25.3% [at 18.9 µM]	14.8% [at 18.9 µM]
Cc1cc(=O)[nH]o1	inactive	inactive	–	–
CC(C(=O)c1ccccc1)N(C)C (stereo not drawn)	inactive	inactive	–	–
C=CC(=O)NC(C)(C)CC(C)=O	inactive	inactive	–	–
CC1OC(C)OC(C)O1 (stereo not drawn)	inactive	inactive	–	–
O=[N+]([O-])c1ccc(CBr)cc1	inactive	inactive	–	–
CCSC(=O)Cl	inactive	inactive	–	–
Nc1cccc2ccccc12	inactive	inactive	–	–
COC1=CC(=O)O[C@@H](CCc2ccccc2)C1	inactive	inactive	–	–
CCn1cc[n+](C)c1C	inactive	inactive	–	–
CC(=O)CC(c1ccc(Cl)cc1)c1c(O)c2ccccc2oc1=O (stereo not drawn)	inactive	inactive	–	–
CCC1(CC)C(=O)NC(=O)NC1=O	inactive	inactive	–	–

Structure (SMILES)	Potency [1]	Potency [2]	viability change, negative = cytotoxic [1]	activity change, negative = cytotoxicity [2]
C#CC(C)(C)O	inactive	inactive	–	–
Cl	inactive	inactive	–	–
OCCBr	inactive	inactive	–	–
CC(C)(C)OOC(C)(C)C	inactive	inactive	–	–
CN1C[C@@H](NS(=O)(=O)N(C)C)C[C@@H]2c3cccc4c3c(cn4C)C[C@H]21	inactive	inactive	–	–
CCOC(=O)C1(c2ccccc2)CCN(CCc2ccc(N)cc2)CC1	inactive	inactive	–	–
[As]#[In]	inactive	2.17 µM (active)	–	–
CCCC[N+](CCCC)(CCCC)CCCC	inactive	inactive	–	–
CC(C)OC(=S)S	inactive	inactive	–	–
O=P1(NCCCl)OCCCN1CCCl (stereo not drawn)	inactive	inactive	–	–
CC(C)(C)OOC(=O)c1ccccc1	inactive	inactive	–	–
c1ccc2c(c1)Oc1ccccc1O2	inactive	inactive	–	–
c1ccc(P(c2ccccc2)c2ccccc2)cc1	inactive	inactive	–	–
c1ccc(N=NNc2ccccc2)cc1	inactive	inactive	–	–
O=C(NC(=O)c1c(F)cccc1F)Nc1cc(Cl)c(F)c(Cl)c1F	inactive	inactive	–	–
CNC(=O)NC(O)C(Cl)(Cl)Cl (stereo not drawn)	inactive	inactive	–	–
C#CCN(C)[C@H](C)Cc1ccccc1	inactive	inactive	–	–
O=C(Nc1ccc(Br)cc1)c1cc(Br)cc(Br)c1O	inactive	inactive	–	–
c1cc[c]([Hg][c]2ccccc2)cc1	inactive	inactive	–	–
CC1N=C(N)OC1c1ccccc1 (stereo not drawn)	inactive	inactive	–	–
CCCC(C)(COC(N)=O)COC(N)=O	inactive	inactive	–	–
CCC/C(=N\OCC)C1=C(O)CC(CC(C)SCC)CC1=O (stereo not drawn)	inactive	inactive	–	–
CN1C(=O)COc2c(C(=O)NC3CN4CCC3CC4)cc(Cl)cc21 (stereo not drawn)	inactive	inactive	–	–
CC(C)(C)NCC(O)c1ccccc1Cl (stereo not drawn)	inactive	inactive	–	–
